Results on five compounds are retold here after PubChem BioAssay.

Assay [1] concerns Human papillomavirus type 1a protein E7 (residues 44-93). The experiment in a line: HPV1a E7 fragment binders on microarrays, primary screen, biochemical, small-molecule microarray, residues 44-93, 635 nm fluorescence (AID 1108).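 Further: E7 fragment applied at 1 µg/mL in TBST for 1 h at 4 C; score combines spot fluorescence with its signal to noise ratio.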 As to conditions: small-molecule microarray binding, fluorescence 635 nm; higher = more signal.
Assay [2] can be described thus: modulators of HCV replicon luciferase signal, primary screen, HCV replication inhibitor project, Huh7 cells, luciferase reporter (AID 1109).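 Further: huh7 hepatoma cells harbouring a luciferase neomycin HCV replicon reporter; luciferase luminescence as measure of HCV replicon replication; test concentration not given here.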 Conditions: 48 h, higher = more signal. Background: Replicon systems follow genome replication, usually without infectious particles.
For assay [3], the target named is Left-right determination factor 2 (Homo sapiens) (UniProt O00292). The assay is described as follows: LEFTY2 binders on small-molecule microarrays, primary screen, biochemical, small-molecule microarray, 635 nm fluorescence scan (AID 1110). As to conditions: LEFTY2 binding, higher = more signal.
Sequence of Left-right determination factor 2 (Homo sapiens) (O00292 whole entry, looked up): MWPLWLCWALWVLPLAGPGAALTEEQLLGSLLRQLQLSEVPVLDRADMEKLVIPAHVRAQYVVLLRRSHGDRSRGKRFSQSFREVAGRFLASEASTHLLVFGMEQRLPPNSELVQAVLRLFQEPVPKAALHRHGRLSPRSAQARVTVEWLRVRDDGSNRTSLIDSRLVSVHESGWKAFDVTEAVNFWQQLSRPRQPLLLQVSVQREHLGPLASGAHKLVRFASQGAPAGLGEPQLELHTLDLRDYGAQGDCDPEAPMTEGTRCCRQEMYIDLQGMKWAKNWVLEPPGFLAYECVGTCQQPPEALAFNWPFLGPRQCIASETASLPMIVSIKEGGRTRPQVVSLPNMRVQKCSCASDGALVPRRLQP
For assay [4], the target named is Calmodulin-1 (Homo sapiens) (UniProt P0DP23). The assay is described as follows: CALM1 binders on microarrays, EGTA buffer, profiling panel, biochemical, small-molecule microarray, Cy5-labelled CALM1 (AID 1111).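 Further: labelled calmodulin applied in Tris saline Tween buffer holding calcium plus EGTA and DTT.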 Conditions: Cy5-CALM1 binding fluorescence, higher = more signal.
Assay [5] shares this target. The experiment in a line: calcium-bound CALM1 binders on microarrays, profiling panel, artefact control for SMM control-protein annotation, biochemical, small-molecule microarray, Cy5-labelled CALM1, plus calcium (AID 1112).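 Further: score merges spot fluorescence with signal to noise from triplicate slides.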 As to conditions: Cy5-CALM1 binding fluorescence, higher = more signal.
A short description of assay [6]: small-molecule microarray binders of probe aWnt5a, primary screen, biochemical, biotinylated probe, 635/667 nm fluorescence (AID 1113).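 Further: score merges 667 nm fluorescence intensity with signal-to-noise per printed feature.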 As to conditions: higher = more signal.
Assay [7] in a line: small-molecule microarray binders of probe aShh, primary screen, biochemical, biotinylated probe, 635/667 nm fluorescence (AID 1114).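 Further: probe is biotin-labelled aShh protein from a stem cell growth factor screen; measures binding of labelled protein to compounds printed on the slide; score merges feature fluorescence at 667 nm with signal-to-noise.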 Conditions: higher = more signal.
Assay [8] is described as follows: small-molecule microarray binders of probe aNog, primary screen, biochemical, biotinylated probe, 635/667 nm fluorescence (AID 1115).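 Further: probe is biotinylated aNog protein used at 0.15 µg/mL for 1 h at 4 C; z-score combines 667 nm fluorescence of each spot with its signal to noise.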 As to conditions: higher = more signal.
Assay [9] deals with Torsin-1A-interacting protein 1 (Homo sapiens) (UniProt Q5JTV8). The assay is described as follows: LAP1 binders from COS7 cell lysate, primary screen, small-molecule microarray, 635/667 nm fluorescence (AID 1116). Conditions: COS7-hLAP1 lysate binding, 635 nm fluorescence, higher = more signal.
Sequence of Torsin-1A-interacting protein 1 (Homo sapiens) (Q5JTV8 whole entry, looked up): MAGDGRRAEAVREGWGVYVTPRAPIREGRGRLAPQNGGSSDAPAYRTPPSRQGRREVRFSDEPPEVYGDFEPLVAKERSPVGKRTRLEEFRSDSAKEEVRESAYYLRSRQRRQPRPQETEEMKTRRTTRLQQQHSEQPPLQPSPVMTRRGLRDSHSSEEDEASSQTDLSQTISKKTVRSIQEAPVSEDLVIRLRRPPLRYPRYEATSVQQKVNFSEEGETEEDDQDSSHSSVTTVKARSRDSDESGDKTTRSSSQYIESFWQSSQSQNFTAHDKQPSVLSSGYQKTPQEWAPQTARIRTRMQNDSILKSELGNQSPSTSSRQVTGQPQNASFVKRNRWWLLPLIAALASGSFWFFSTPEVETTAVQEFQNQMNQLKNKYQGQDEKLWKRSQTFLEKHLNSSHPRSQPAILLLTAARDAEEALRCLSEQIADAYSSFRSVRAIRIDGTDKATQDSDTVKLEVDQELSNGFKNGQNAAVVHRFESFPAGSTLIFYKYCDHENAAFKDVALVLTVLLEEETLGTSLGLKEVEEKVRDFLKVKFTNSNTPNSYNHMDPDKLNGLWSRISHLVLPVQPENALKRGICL
For assay [10], the target named is Alpha-bungarotoxin (Bungarus multicinctus) (UniProt P60615). The assay is described as follows: alpha-bungarotoxin binders on microarray, profiling panel, artefact control for SMM control protein annotation, biochemical, small-molecule microarray, Alexa647 label, 635/667 nm fluorescence (AID 1117). Conditions: alpha-BTX-A647 binding fluorescence, higher = more signal.
Sequence of Alpha-bungarotoxin (Bungarus multicinctus) (P60615 whole entry, looked up): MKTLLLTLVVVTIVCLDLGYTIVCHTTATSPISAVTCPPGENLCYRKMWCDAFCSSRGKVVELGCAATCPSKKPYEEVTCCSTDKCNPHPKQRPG

Assay [11] deals with Albumin (Bos taurus) (UniProt P02769). The assay is described as follows: bovine serum albumin binders on microarray, profiling panel, artefact control for SMM control protein annotation, biochemical, small-molecule microarray, Alexa647 label, 635/667 nm fluorescence (AID 1118).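 Further: score merges 667 nm emission intensity and signal-to-noise per printed compound spot.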 As to conditions: BSA-A647 binding, fluorescence 635 nm, higher = more signal.
Sequence of Albumin (Bos taurus) (P02769 whole entry, looked up): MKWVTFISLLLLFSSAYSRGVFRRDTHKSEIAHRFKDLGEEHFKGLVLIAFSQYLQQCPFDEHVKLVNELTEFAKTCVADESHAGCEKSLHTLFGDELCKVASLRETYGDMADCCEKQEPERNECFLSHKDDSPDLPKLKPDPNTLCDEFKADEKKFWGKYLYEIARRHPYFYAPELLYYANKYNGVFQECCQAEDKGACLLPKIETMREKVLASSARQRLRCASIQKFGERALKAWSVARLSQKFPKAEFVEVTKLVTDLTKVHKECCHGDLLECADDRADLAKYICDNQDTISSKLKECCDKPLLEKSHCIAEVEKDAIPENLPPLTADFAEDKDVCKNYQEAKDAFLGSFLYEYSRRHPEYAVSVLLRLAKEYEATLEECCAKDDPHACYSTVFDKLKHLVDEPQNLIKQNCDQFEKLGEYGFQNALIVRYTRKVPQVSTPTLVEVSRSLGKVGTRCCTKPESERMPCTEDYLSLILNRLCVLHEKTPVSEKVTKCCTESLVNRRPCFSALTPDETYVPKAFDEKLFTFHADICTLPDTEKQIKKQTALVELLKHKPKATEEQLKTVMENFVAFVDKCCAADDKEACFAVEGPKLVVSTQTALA
Assay [12] can be described thus: small-molecule microarray binders of probe aXIP, primary screen, biochemical, NeuroSMM set, 635/667 nm fluorescence (AID 1119).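 Further: probe is the protein aXip251-270 applied at 1 µg/mL to compound-printed slides; binding of probe to printed compounds measured as 667 nm fluorescence plus signal to noise.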 As to conditions: higher = more signal, called active from +8 up or from −8 down.
Assay [13] in a line: small-molecule binders of probe aNOTCH3, primary screen, biochemical, small-molecule microarray, 635/667 nm fluorescence (AID 1120).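 Further: probe is a biotin-tagged antibody raised against NOTCH3 rather than NOTCH3 protein; score merges spot fluorescence near 667 nm with spot signal to noise.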 Conditions: higher = more signal.
Assay [14] can be described thus: small-molecule binders of probe aNOTCH2, primary screen, biochemical, small-molecule microarray, 635/667 nm fluorescence (AID 1121).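 Further: score merges feature fluorescence read at 667 nm with its signal to noise.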 As to conditions: higher = more signal.
Assay [15] addresses Carbonic anhydrase 2 (Homo sapiens) (UniProt P00918). The experiment in a line: CAII small-molecule binders, profiling panel, biochemical, small-molecule microarray, Alexa647-labelled CAII (AID 1122). As to conditions: CAII-A647 binding fluorescence, higher = more signal.
Assay [16] in a line: COS7 lysate on small-molecule microarray, probe aHis, 635 nm (AID 1123).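 Further: z-score combines 667nm fluorescence intensity with signal-to-noise per printed compound spot.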 As to conditions: COS7 cell lysate, fluorescence, higher = more signal.
Assay [17] in a line: compound binding in COS7 lysate, probe aLAP1, primary screen, cell lysate, small-molecule microarray (AID 1124).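 Further: lysate comes from COS7 cells expressing LAP1 and is applied at 0.3 µg/mL; score merges spot fluorescence near 667 nm with signal-to-noise over triplicate slides.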 Conditions: probe aLAP1, fluorescence, higher = more signal.
Assay [18] has as its system Sam68 (KHDRBS1). The assay is described as follows: Sam68 small-molecule binders, primary screen, biochemical, small-molecule microarray, 635 nm fluorescence (AID 1125).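 Further: score merges 667 nm channel intensity with signal to noise over triplicate slides.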 As to conditions: small-molecule microarray binding, higher = more signal.
Assay [19] deals with Chordin-like protein 2 (CHRDL2). The assay is described as follows: CHRDL2 small-molecule binders, primary screen, biochemical, small-molecule microarray, 635 nm fluorescence (AID 1126).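 Further: printed compound slides probed with Chrdl2 protein at 4 µg/mL for 1 h at 4 C; score merges 667 nm emission intensity with signal to noise over three replicate slides.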 Conditions: small-molecule microarray binding, fluorescence 635 nm; higher = more signal.
The target in assay [20] is Concanavalin-A (Canavalia ensiformis) (UniProt P02866). The experiment in a line: ConA small-molecule binders, primary screen, artefact control for SMM control protein annotation, biochemical, small-molecule microarray, Alexa647 label, 635 nm (AID 1127).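 Further: z combines 667 nm emission intensity with signal-to-noise across three replicate slides.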 Conditions: ConA-A647 binding fluorescence, higher = more signal.
Sequence of Concanavalin-A (Canavalia ensiformis) (P02866 whole entry, looked up): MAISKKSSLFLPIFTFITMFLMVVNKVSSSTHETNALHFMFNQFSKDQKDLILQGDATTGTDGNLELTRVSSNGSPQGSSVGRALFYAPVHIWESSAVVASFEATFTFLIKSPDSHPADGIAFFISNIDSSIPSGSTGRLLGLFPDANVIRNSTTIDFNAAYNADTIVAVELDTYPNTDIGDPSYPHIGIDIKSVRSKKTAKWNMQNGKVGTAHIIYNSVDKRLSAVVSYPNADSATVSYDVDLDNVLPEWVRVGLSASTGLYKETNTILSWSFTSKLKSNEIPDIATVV

Activity calls are given as the source filed them.

Regarding `CC(C)C(CO)N1C(=O)[C@@H]2[C@H]3C(=O)OCC=C[C@H]3OC23C=CCN(CCN2CCOCC2)C(=O)[C@@H]13` (stereo not given in full), the composite z-score in assay [1] was -0.0831; in assay [3] it was -0.0025; in assay [4], -0.229; in [5] it was -1.32; in assay [6] it was -0.176; in [7], -0.0709. Moreover, the composite z-score in assay [8] is -0.0719; in [9], -0.128; in [10], 0.451; in assay [11], -0.36; in assay [13], -0.125; in assay [14], -0.164. The composite z-score in assay [15] is -0.111; in [16], -0.332; in [17], -0.0765; in assay [18], 0.0784; in [19] it was 0.446; in assay [20], 0.166. This compound registered a z-score in [2] of -0.911. The composite Z-score in assay [12] is -0.0157 (inactive).
For the compound `CC1CC/C=C\[C@H]2OC34C=CCN(Cc5ccccc5)C(=O)[C@H]3N(CCO)C(=O)[C@@H]4C2C(=O)O1` (stereo not given in full), the composite z-score in [1] is 0.442; in [3], -0.51; in [4], -0.556; in [5], 0.0116; in assay [6], 0.0597; in assay [7] it was -0.0035. For the same compound, the composite z-score in [8] is 0.0169; in [9] it was 1.62; in assay [10] it was -0.4; in [11], -0.897; in [13], -0.0984; in [14], -0.154. The composite z-score in [15] was 0.873; in assay [16], 0.368; in assay [17] it was 1.29; in [18] it was 0.386; in [19] it was -0.793; in assay [20] it was -0.315. The compound also had a z-score in assay [2] of -0.0892. The composite Z-score in assay [12] is 0.461 (inactive).
`O=C(CS)NCCCCCNC(=O)[C@@H]1C[C@@H]2C(=O)N3CCC[C@H]3C(=O)N2[C@@H]1c1ccc(O)cc1`: the composite z-score in assay [1] was 0.922; in assay [3], 0.0978; in [4] it was 0.195; in assay [5] it was 0.194; in [6], -0.0758; in assay [7], 0.499. The composite z-score was -0.152 in assay [8]; 0.375 in [9]; 0.542 in assay [10]; -0.683 in assay [11]; -0.0587 in [13]; -0.151 in assay [14]. In addition, the composite z-score in assay [15] was 0.636; in assay [16], 1.86; in assay [17] it was 0.363; in assay [18], 0.928; in assay [19], -0.0012; in assay [20], 1.15. This compound also displayed a z-score in [2] of 0.0311. Also, the composite Z-score in assay [12] was 0.647 (inactive).
In the case of `N#Cc1ccc(NN2C(C(O)c3ccccc3)C=CC3C(=O)N(c4ccccc4)C(=O)C32)cc1` (stereo not given), the composite z-score in assay [1] is 0.117; in [3], -0.135; in assay [4], -0.0722; in assay [5] it was -0.162; in assay [6] it was 0.0797; in assay [7] it was -0.102. Also, the composite z-score in assay [8] is 0.642; in assay [9] it was -0.113; in assay [10], 0.153; in [11], 0.801; in assay [13] it was 0.222; in [14] it was 0.0288. The composite z-score in assay [15] is 0.809; in assay [16] it was 1.97; in [17], 0.191; in assay [18], 0.0437; in [19], -0.605; in [20], -0.0029. This compound registered a z-score in assay [2] of 0.335. For the same compound, the composite Z-score in [12] is 0.151 (inactive).
With `NC(=O)NCC#Cc1ccc2c(c1)[C@]1(C(=O)N2)[C@H](c2ccc(OCCO)cc2)N2[C@H](c3ccccc3)[C@H](c3ccccc3)OC(=O)[C@H]2[C@@H]1C(=O)N1CCN(c2ncccn2)CC1`, the composite z-score in [1] is 0.833; in [3], 0.259; in assay [4] it was 0.362; in [5], 0.492; in assay [6], -0.0977; in assay [7], 0.156. The composite z-score in assay [8] is 0.042; in assay [9], 0.655; in assay [10] it was 1.21; in assay [11], -0.17; in [13], 0.108; in assay [14], 0.0101. Moreover, the composite z-score amounted to 0.257 in [15]; 0.815 in assay [16]; 0.332 in assay [17]; 0.776 in assay [18]; 0.903 in assay [19]; 0.698 in [20]. Moreover, in assay [2], the z-score was -0.488. Besides, the composite Z-score in assay [12] was -0.991 (inactive).
